# RXFP1 ag: agonists of human relaxin receptor RXFP1; Q9HBX9; HEK293T-RXFP1 cAMP TR-FRET, 30 min; response scale: percent of porcine relaxin response, buffer zero; Potency, µM (highest dose often 57.5 µM), inactives show at the top dose activation, usual class: activators; 370,000 compounds, 0.3% hits; AID 2676; active = well fitted activation curve with a large enough effect; inconclusive = small, poorly fitted or top-dose-only effect; also: potency is read from the fitted curve at half-maximal effect; % is scaled to controls: 0 for no effect and ±100 for the full control effect; nearly all actives have a fitted effect of over 60% in size
# Target sequence (Q9HBX9 whole entry, looked up): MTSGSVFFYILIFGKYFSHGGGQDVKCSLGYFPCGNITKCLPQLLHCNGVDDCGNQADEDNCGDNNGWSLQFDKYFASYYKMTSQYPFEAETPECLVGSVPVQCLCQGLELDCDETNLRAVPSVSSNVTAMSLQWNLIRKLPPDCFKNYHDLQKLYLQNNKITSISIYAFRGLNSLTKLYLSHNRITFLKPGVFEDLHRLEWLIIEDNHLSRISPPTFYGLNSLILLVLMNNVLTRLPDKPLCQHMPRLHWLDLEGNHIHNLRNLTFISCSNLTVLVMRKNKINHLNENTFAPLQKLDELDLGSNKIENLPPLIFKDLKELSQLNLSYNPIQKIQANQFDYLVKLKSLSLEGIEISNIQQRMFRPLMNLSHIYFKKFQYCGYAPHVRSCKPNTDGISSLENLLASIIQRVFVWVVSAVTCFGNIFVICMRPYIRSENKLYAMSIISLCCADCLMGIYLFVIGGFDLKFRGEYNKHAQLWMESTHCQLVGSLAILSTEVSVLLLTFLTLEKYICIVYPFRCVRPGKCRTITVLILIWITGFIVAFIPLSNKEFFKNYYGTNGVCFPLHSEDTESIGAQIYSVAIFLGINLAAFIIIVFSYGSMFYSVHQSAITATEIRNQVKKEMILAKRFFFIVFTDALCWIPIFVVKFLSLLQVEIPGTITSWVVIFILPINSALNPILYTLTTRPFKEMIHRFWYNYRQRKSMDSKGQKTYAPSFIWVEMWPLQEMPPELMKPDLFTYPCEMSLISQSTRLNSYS
#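 cAMP rise read by TR-FRET after 30 min, 37C compound exposure (up to 58 uM) in RXFP1-transfected HEK293 cells with Ro 20174 present. EC50 from Hill-equation fits, with 29 nM porcine relaxin as 100% and buffer as basal.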
# RXFP1 antag: antagonists of human relaxin receptor RXFP1; HEK293-RXFP1, relaxin-stimulated cAMP HTRF, 30 min; hits give low values; 350,000 compounds, 0.59% hits; activity change, negative = inhibition, % at 57.5 µM;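 active = activity change of -60% or lower, but not beyond a set lower limit; inconclusive = change between -60% and -40%, or beyond the set limit; inactive = change above -40%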; also: % is scaled to controls: 0 for no effect and ±100 for the full control effect
# Akt phos inh: inhibitors of Akt phosphorylation; Neuro2A IGF-stimulated pAkt S473 HTRF, 20 min; hits give low values; activity change, % for hits at 50 µM; 360,000 compounds, 0.32% hits; AID 651550; in the data active = activity change below about -80%; inconclusive = mostly about -51% to -80%; also: % is scaled to controls: 0 for no effect and ±100 for the full control effect
#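 Neuro2A cells in DMEM with 0.5% FBS, overnight at 37 deg C, given compound at single 50 µM final, then IGF (6 nM final) for 20 min at 37 deg C. Lysed; phospho-Akt Ser473 by HTRF after 24 h, 665/615 ratio.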
# gsp ag: gsp mutant agonism. gsp mutant cells, cAMP HTRF, 30 min. 340,000 compounds, 0.13% hits. Potency, µM (top dose mostly 76.9 µM), for the others: at the highest dose activation (cAMP increase), most hits filed as activators. AID 624287; active = well fitted activation curve with a large enough effect; inconclusive = small, poorly fitted or top-dose-only effect, or another doubt; inactive = no such curve, though single readings can be large or run the other way; cell line not stated here;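 also: phosphodiesterase inhibitor Ro 20-1724 added with compounds to block cAMP breakdown; potency is read from the fitted curve at half-maximal effect; nearly all actives have a fitted effect of over 60% in size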
#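 Cells in DMEM/10% FBS with G418 were pretreated with compounds in DMSO plus […] (300 uM stock) for 30 min at 37C. cAMP was measured by HTRF (cAMP-d2 plus anti-cAMP antibody-K) after 30 min at room temperature.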
# gsp antagonist: gsp mutant antagonism; gsp-mutant cells, cAMP HTRF, 30 min; Potency, µM (highest dose often 76.9 µM), inactives show top-dose activity change, negative = inhibition, actives largely listed as inhibitors; 340,000 compounds, 0.4% hits; calls by dose curve; cell line not stated here;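 also: intracellular cAMP measured with PDE inhibitor Ro 20-1724 present during compound exposure; potency is read from the fitted curve at half-maximal effect; % is scaled to controls: 0 for no effect and ±100 for the full control effect; nearly all actives have a fitted effect of over 65% in size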
#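 Measurement of cellular cAMP by homogeneous time-resolved fluorescence following a 30 min compound exposure at 37C. The PDE inhibitor […] was present throughout; the assay buffer was DPBS with 0.05% BSA and 0.005% Tween 20.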
# * hit, by the source's call; i = inactive; ? = inconclusive; / = no result given; [ ] = remark or other dose. Compounds with a hit are over-represented: about 1.3% of the library has one in this group of screens.
SMILES,RXFP1 ag,RXFP1 antag,Akt phos inh,gsp ag,gsp antagonist
COc1cccc2c1C(=O)c1c(O)c3c(c(O)c1C2=O)C[C@@](O)(C(=O)CO)C[C@@H]3O[C@H]1C[C@H](N)[C@H](O[C@@H]2CCCCO2)[C@H](C)O1,/,-20,/,/,/
COC(=O)C1C(O)=C(C=NCc2ccccc2)C(=O)CC1(C)C (stereo not given),0%,-7,-114%*,15%,3%
CCCCC(=O)C1=C(N2CCCC2)CC(C)(C)CC1=O,/,-62*,i,13%[15.4 µM],3%
CCCCCC(O)(c1ccc(OC)cc1)C(CN1CCOCC1)c1ccccc1 (stereo not given),4%,-61*,i,-7%,-20%
Cc1ccc(C(=O)N(Cc2ccc(N(C)C)cc2)Cc2ccco2)cc1,-1%,-22,/,/,/
COc1ccccc1N1CCN(C(=O)Cn2cnc3onc(-c4ccc(F)cc4)c3c2=O)CC1,1%,/,/,/,/
C=C(CN(C)C)C(=O)c1ccc(C)cc1C,/,-81*,i,27%,50µM*
Cc1ccc(S(=O)(=O)Nc2ccccc2C(=O)Nc2nc(-c3ccc(F)cc3)cs2)cc1,-1%,/,i,-3%,-56%
CC(=O)c1cccc(OCc2cc(C(=O)N3CCC(N4CCCCC4)CC3)no2)c1,0%,-81*,i,15%,-3%
O=C(CCCCCCCC(=O)c1ccccc1)c1ccccc1,2%,-5,i,?,2%
CCC(=O)c1ccc(OC(=O)Cc2ccc(OC)cc2)cc1,-1%,-113*,i,-50%,9%
CCCn1c(=O)c(C(=O)Nc2ccccc2C(=O)OC)c(O)c2ccccc21,2%,-18,-104%*,-3%,3%
COc1cc(C2C(C(=O)c3cc4ccccc4o3)=C(O)C(=O)N2CCN2CCOCC2)ccc1OCCC(C)C (stereo not given),28µM*,-5,i,?,10%
CCc1ccc(CNC(=O)CCCn2nc(C)n3ccnc3c2=O)cc1,?,-6,i,16µM*,7%
O=C(N/N=C/c1ccc(F)cc1)c1ccc(Br)cc1,2%,-11,i,40µM*,4%
COC(=O)CN1C(=O)CSc2ccc(S(=O)(=O)Nc3ccc(C)c(Cl)c3)cc21,-1%,0,/,/,/
O=[N+]([O-])c1ccc(S(=O)Cc2ccccc2)c([N+](=O)[O-])c1 (stereo not given),/,-103*,i,-1%,-15%
Cc1oc(-c2cccc(Cl)c2)nc1CN1CCC(C(=O)NCC2CCCO2)CC1 (stereo not given),1%,-10,/,-21%,8%
Cc1ccc(-c2csc(NS(=O)(=O)c3cccc(F)c3)n2)o1,/,-75*,i,12%[15.4 µM],-7%
O=C(CCN1C(=O)/C(=C\c2ccccc2Cl)SC1=S)Nc1cccnc1,0%,?,i,-55%,35µM*
CC1CCC(C(C)C)C(OC(=O)Cn2c(-c3ccc(F)cc3)[n+](C)c3ccccc32)C1 (stereo not given),0%,?,i,-2%[15.4 µM],8%
CCN1CCN(c2cc(N3CCc4ccccc4C3)c(F)cc2[N+](=O)[O-])CC1,1%,-115*,i,-3%,17%
COc1cc(C2C(C#N)=C(N)Oc3c2ccc2ccccc32)ccc1OCC(=O)Nc1ccc(C)cc1 (stereo not given),2%,-18,i,-2%,9%
CCOC(=O)N1CCC(NC(=O)c2ccc3c(c2)N(Cc2cc(C)ccc2C)C(=O)c2ccccc2S3=O)CC1 (stereo not given),1%,/,/,/,/
Clc1ccc(C(c2ccccc2Cl)C(Cl)Cl)cc1 (stereo not given),-2%,-74*,/,/,-15%
SMILES,RXFP1 ag,RXFP1 antag,Akt phos inh,gsp ag,gsp antagonist
CCCOc1cccc(C(=O)N(Cc2cc(OC)c(OC)c(OC)c2)C2CCS(=O)(=O)C2)c1 (stereo not given),-1%,-6,/,/,/
c1ccc(CN2CCN(c3ncnc4c3[nH]c3ccccc34)CC2)cc1,7%,/,i,-31%,32µM*
CCn1c(SCc2ccc(C(=O)Nc3nccs3)cc2)nnc1-c1ccc(N)cc1,1%,-22,i,1%,6%
O=C(COc1ccccc1/C=C1\SC(=S)NC1=O)Nc1ccc(F)cc1,/,-70*,i,-19%,?
Cn1c(CN2CCCC2)nc2cc(NC(=O)COc3ccccc3)ccc21,-1%,-5,-106%*,-19%,5%
COCc1nnc(NC(=O)c2ccc(S(=O)(=O)N3CCCc4ccccc43)cc2)o1,0%,-7,i,9%[15.4 µM],-3%
CCn1c2ccccc2c2cc(/C=N/NC(=O)c3cc(O)cc(O)c3)ccc21,4%,-83*,i,-3%[15.4 µM],?
COc1ccccc1NC(=O)Nc1nc(CC(=O)NCc2c(F)cccc2F)cs1,2%,-38,i,4%,-17%
CCO/N=C/C1=C(O)C(C(=O)OC)C(C)(C)CC1=O (stereo not given),1%,2,i,1%[15.4 µM],-5%
c1ccc(OCc2nnc3sc(-c4cccs4)nn23)cc1,2%,-1,i,6%,6%
CCC(C)NC(=O)CSc1c2c(nc3ccccc13)CCCC2 (stereo not given),9%,-7,i,13µM*,3%
N#Cc1c(-c2ccccc2)cc(-c2ccccc2)nc1SCC(O)CS(=O)(=O)Cc1ccc(Cl)cc1 (stereo not given),4%,/,/,/,/
O=C(Nc1nnc(-c2ccncc2)o1)c1cccc(N2C(=O)CCC2=O)c1,1%,-7,i,-11%[15.4 µM],6%
COc1ccc(C(=O)NCCCN2CCN(CCCNC(=O)c3ccc(OC)c(OC)c3)CC2)cc1OC,0%,-75*,i,8%[15.4 µM],6%
CSc1nc(-c2ccc(Cl)cc2)nn1S(=O)(=O)c1ccccc1,1%,1,-115%*,-25%,-11%[15.4 µM]
COc1cccc(CNC(=O)COC(=O)/C(C#N)=C/c2ccc(N(C)C)cc2)c1,?,16,i,25µM*,11%
C=CCN(c1ccccc1)S(=O)(=O)c1ccc2c(c1)oc(=O)n2C,1%,-77*,i,-112%,2%
CCCc1ccc(OCc2ccc(C(=O)Nc3ccccc3C(=O)OC)o2)cc1,5%,-33,/,/,/
N#Cc1c(N)nc2c3c(sc(=N)c2c1N)NC(=O)CC3c1ccccc1 (stereo not given),28µM*,4,i,31%,6%
CCc1ccc(OCC(=O)N(Cc2ccc(C(C)C)cc2)C2CCS(=O)(=O)C2)cc1 (stereo not given),1%,-38,/,/,/
O=C(Cn1c2c(c(=O)n3ncnc13)CCC2)N/N=C/c1ccc(Cl)cc1,0%,4,i,7%,-4%
COc1ccc(O)c(/C=N/NC(=S)NCCc2ccccc2)c1,8%,?,i,13%[15.4 µM],-6%
CCOc1ccc2c(c1)c(=O)c(C(=O)c1ccc3c(c1)OCO3)cn2Cc1ccc(F)cc1,1%,9,/,/,/
COc1cccc2cc(C(=O)NCCc3c(C)[nH]c4ccc(Br)cc34)c(=O)oc12,0%,/,/,/,/
OC[C@]1(O)OC[C@@H](O)[C@H](O)[C@@H]1O,/,-11,/,/,/
Cc1[nH]c(N=Nc2ccccc2)nc1N=Nc1ccccc1,0%,-94*,i,3%[15.4 µM],-18%

# Screens deposited in PubChem BioAssay by National Center for Advancing Translational Sciences (NCATS).
